Source: PubChem BioAssay AID2284156 (EPA ToxCast)
Activity calls are given as the source filed them. How the source made its calls: active means hit-call score of the fitted dose curve at least 0.9, where 1 is the maximum; inactive means score below 0.9.

target: Muscarinic acetylcholine receptor M5 (Homo sapiens) (UniProt P08912); assay: ERF_FR_GPCR_hCHRM5: Eurofins (ERF) G Protein-Coupled Receptor (GPCR) Radioligand Binding LeadHunter Assay for human Muscarinic Acetylcholine Receptor M5 Antagonism, conducted at France lab site
Protocol: ERF_FR_GPCR_hCHRM5 is a biochemical, single-readout assay that uses extracted gene-proteins in a cell-free assay. Measurements were taken 1 hour after chemical dosing in a 96-well plate. See M5 Human Acetylcholine (Muscarinic) GPCR Binding (Antagonist Radioligand) Assay, Cerep.ERF_FR_GPCR_hCHRM5 is an assay component calculated from the ERF_FR_GPCR_hCHRM5 assay. It is designed to measure radioligand binding using a type of binding reporter as detected by scintillation counting with radiometry technology.Data from the assay component ERF_FR_GPCR_hCHRM5 was analyzed at the assay endpoint, ERF_FR_GPCR_hCHRM5, in the positive analysis fitting direction relative to DMSO as the negative control and baseline of activity. Using a type of binding reporter, loss-of-signal activity can be used to understand changes in binding as they relate to gene CHRM5. To generalize the intended target to other relatable targets, this assay endpoint is annotated to the gpcr intended target family, where the subfamily is acetylcholine (Muscarinic).
Human cells are incubated for 60 minutes at room temprature with [3H]4-DAMP ligand (0.3 nM) and 4-Damp methiodide as control inhibitor.Test Sample Requirements: Minimum for 1) Screen: 60 ul of 10 mM stock -OR- 1 mg (pre-weighed) for 10 uM final testing. 2) Dose Response: 90 ul of 10 mM stock -OR- 1 mg (pre-weighed) for a top concentration at 10 uM.

Muscarinic acetylcholine receptor M5 (Homo sapiens), sequence (P08912 whole entry, looked up): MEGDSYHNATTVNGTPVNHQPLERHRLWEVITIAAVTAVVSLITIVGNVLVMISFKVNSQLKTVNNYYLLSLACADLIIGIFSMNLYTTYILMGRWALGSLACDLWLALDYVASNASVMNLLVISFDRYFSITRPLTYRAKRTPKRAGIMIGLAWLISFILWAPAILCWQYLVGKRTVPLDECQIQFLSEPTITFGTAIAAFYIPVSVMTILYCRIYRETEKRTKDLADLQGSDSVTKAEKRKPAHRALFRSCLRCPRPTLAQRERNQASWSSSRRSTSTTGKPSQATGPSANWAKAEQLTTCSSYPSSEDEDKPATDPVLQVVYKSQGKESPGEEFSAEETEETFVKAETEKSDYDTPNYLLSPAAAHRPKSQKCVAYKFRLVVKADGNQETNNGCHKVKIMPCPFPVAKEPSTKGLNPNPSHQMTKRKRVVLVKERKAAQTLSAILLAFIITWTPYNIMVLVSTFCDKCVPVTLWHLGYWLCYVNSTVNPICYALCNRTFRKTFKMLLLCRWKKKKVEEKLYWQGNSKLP

Question: How did the outcome turn out when `O=C(/C=C/c1ccc(O)cc1)CC(=O)/C=C/c1ccc(O)cc1` was run?
Answer: Its outcome is “inactive”.
